Compound activity: PubChem BioAssay, National Center for Advancing Translational Sciences (NCATS)
Rows were chosen to be rich in hits. Some 5.2% of all compounds tested hit in one or more screens of this group.
Tau fibril FP – blocks human tau fibril formation measured by polarization. 280,000 compounds, 0.39% hits. K18 P301L tau heparin fibrillization, Alexa594 FP, 6 h. Potency, µM (series often up to 57.7 µM), for the others: at the top dose activity, negative = inhibition, most hits filed as inhibitors. AID 1468; also: potency is read from the fitted curve at half-maximal effect; nearly all actives have a fitted effect of over 55% in size
Target sequence (P10636 561-689 P618L limits assumed): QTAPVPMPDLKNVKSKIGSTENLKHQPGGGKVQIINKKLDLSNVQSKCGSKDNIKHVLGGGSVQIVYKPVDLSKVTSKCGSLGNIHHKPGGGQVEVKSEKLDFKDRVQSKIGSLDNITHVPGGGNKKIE
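Human tau K18 […] P301L fragment, 15 uM unlabeled plus 0.24 uM Alexa 594-labeled tau (final), with compound and 20 uM heparin in 100 mM sodium acetate pH 7; 6 hr at 37 C, then Alexa 594 FP read.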
Tau fibril ThT – inhibitors of human tau fibril formation, thioflavin T binding; recombinant tau K18 P301L, heparin-induced fibrillization, ThT fluorescence; Potency, µM (titrated, usually from 57.4 µM), without a hit: at the top dose activity, negative = inhibition, most hits filed as inhibitors; 270,000 compounds, 2.1% hits; also: potency is read from the fitted curve at half-maximal effect; nearly all actives have a fitted effect of over 55% in size
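K18 P301L tau (15 uM + 0.24 uM Alexa 594-tagged), heparin 20 uM, NaOAc pH 7, 6 h 37 C; ThT 30 uM, 1 h RT, ex 450/em 510 nm.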
Tau fluor cs – counter-screen for tau fibril formation inhibitors | tau K18 P301L Alexa594 fluorescence, heparin fibrillization | Potency, µM (titrated, usually from 57.7 µM), without a hit: at the top dose activity change, negative = decrease | 280,000 compounds, 0.93% hits | AID 1463; also: potency is read from the fitted curve at half-maximal effect; nearly all actives have a fitted effect of over 55% in size
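Human tau K18 P301L (15 uM unlabeled, 0.24 uM Alexa 594-labeled) in 100 mM sodium acetate pH 7 with 20 uM heparin, 6 hr at 37 C. ThT 30 uM added, 1 hr ambient; Alexa 594 FP and total fluorescence read at 555/632 nm.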
Sfp PPTase inh – inhibitors of Bacillus subtilis Sfp phosphopantetheinyl transferase | Q9F4F7 | Biochemical Sfp PPTase activity, qHTS | Potency, µM, for the others: largest response in the series, negative = inhibition, hits mostly inhibitors | 310,000 compounds, 3.5% hits;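 also: the enzyme is Sfp with the accession as filed and its product quenches rhodamine fluorescence; potency is read from the fitted curve at half-maximal effect; 0% = enzyme reaction without inhibitor and -100% = no enzyme wells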
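Sfp 15 nM + cpd, 15 min RT; start w/ rhodamine-CoA 5 uM, BHQ-2-YbbR 12.5 uM (final); 50 mM Hepes pH 7.6, 10 mM MgCl2, 0.01% NP-40, 0.01% BSA; read 525/598 nm at 0 and 30 min.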
FBPA coupling cs – coupling enzyme interference in Giardia aldolase counter-screen. 290,000 compounds, 0.67% hits. coupling enzyme system counterscreen, AmpLite Red fluorescence. AID 2472. activity change, negative = inhibition, % at 58.2 µM, hits read low; in the data active = activity change below about -30%
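Compounds tested against the coupling enzymes alone at 57.5 uM final; readout was AmpLite Red fluorescence (525/598 nm) after 20 min at RT.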
Numbers without * were called inactive; ? = inconclusive; / = no result given; [ ] = another dose, or the depositor's remark. Unless noted, calls follow the shape of the dose curve; as a rule, active = well fitted curve in the direction sought with a large enough effect; inconclusive = small, poorly fitted or top-dose-only effect, or another doubt; inactive = no such curve, though single readings can be large; an effect the other way counts as inactive or inconclusive. Unless noted, % is scaled to controls: 0 for no effect and ±100 for the full control effect.

SMILES | Tau fibril FP | Tau fibril ThT | Tau fluor cs | Sfp PPTase inh | FBPA coupling cs
N#CCCCS(=O)(=O)c1nc2ccccc2s1 | 2% | -10% | -6% | 19% | 1
O=C(N/N=C\c1ccc(-c2ccc([N+](=O)[O-])cc2)o1)c1ccc2c(c1)OCO2 | 7% | 0.89µM* | ? | -11% | 3
O=C(c1ccco1)N(CCC(c1ccccc1)c1ccco1)Cc1ccccc1 (stereo not drawn) | -13% | ? | -3% | 50µM* | 3
Cc1ccc(N/C=C/c2onc(C)c2[N+](=O)[O-])cc1 | 6% | 0.63µM* | -24% | 8% | 0
CCC/C=N/Nc1nnc(Cc2ccc(OC)c(OC)c2)c(=O)[nH]1 | / | / | / | 45µM* | -1
N#CC1=C(SCC(N)=O)NC2=C(C(=O)c3ccccc32)C1c1ccc(Cl)cc1 (stereo not drawn) | ? | 14µM* | ? | 2% | -2
COc1cccc2c1NC(C(=O)O)C1CC=CC21 (stereo not drawn) | ? | 16µM* | ? | 7.9µM* | -13
COc1cc(C(=O)NC(=S)Nc2cccc3nc(C)ccc23)cc(OC)c1OC | -4% | -3% | -3% | -5% | 0
COc1cccc(CSc2nc3n(n2)C(c2cccs2)C(C(=O)Nc2ccccc2C)=C(C)N3)c1 (stereo not drawn) | 2% | 3% | 1% | / | /
Clc1ccc(CSc2nnc(-c3cccnc3)n2Cc2ccco2)c(Cl)c1 | 2% | ? | 2% | 35µM* | 1
Oc1c(C(c2ccccc2)N2CCCCC2)sc2ncnn12 (stereo not drawn) | 2% | -4% | -1% | 7% | 0
CCSc1ncc(Cl)c(C(=O)N(Cc2ccccc2Cl)C2CCS(=O)(=O)C2)n1 (stereo not drawn) | -5% | -8% | -16% | / | /
C[C@@H]1C(c2cccc(Cl)c2)=NN(c2ccc(Br)cc2)[C@H]1C(=O)N1CCOC1=O | -7% | ? | 14µM*[quencher] | 15% | -2
COc1ccc(N=c2ssnc2Cl)cc1 | ? | 13µM* | -24% | 8.9µM* | -1
O=C(C1CCN(S(=O)(=O)c2ccc(Br)s2)CC1)N1CCN(c2cccc(Cl)c2)CC1 | 5% | -12% | -19% | / | /
O=C(c1ccco1)n1c(=S)nc2ccccn21 | ? | ? | -5% | -21% | -4
CCc1c(C)sc2c1CCN(Cc1ccccc1F)C2c1ccccc1 (stereo not drawn) | -14% | ? | -12% | / | /
O=C(O)c1ccccc1CSc1nnc2c(n1)[nH]c1ccccc12 | 0% | -11% | -4% | 56µM* | 16
CC(C)C(NS(=O)(=O)c1ccc2c(c1)oc(=O)n2C)C(=O)NCCc1ccc(Cl)cc1 (stereo not drawn) | -6% | 5% | 2% | / | /
COc1ccc2nc3ccccc3nc2c1NC(=O)c1ccc(Cl)cc1Cl | -2% | 2% | -15% | 11% | -33*
NC(C(=O)O)C(O)c1ccc(O)c(O)c1 (stereo not drawn) | / | / | / | 45µM* | /
Cc1ccc(N2CC(NC(=O)C3CCCCC3)CC2=O)cc1C (stereo not drawn) | 2% | 1% | -7% | / | /
O=c1c2cn[nH]c2[nH]c(=S)n1-c1ccccc1 | ? | -15% | -10% | 14µM* | -4
O=C(N/N=C/c1ccc([N+](=O)[O-])cc1)c1cccc2cc[nH]c12 | 6% | ? | -18% | 21% | 2
O=C(CCCCCn1c(=O)c2sccc2n(CC(=O)Nc2cc(C(F)(F)F)ccc2Cl)c1=O)NCc1ccccc1Cl | -17% | 17% | -17% | / | /
SMILES | Tau fibril FP | Tau fibril ThT | Tau fluor cs | Sfp PPTase inh | FBPA coupling cs
COc1ccccc1NC(=O)C1=C(C)Nc2nnnn2C1c1ccccc1OC (stereo not drawn) | -2% | -11% | -4% | 11% | 3
O=C(Nc1ccccc1)c1cc2c(-c3ccccc3)nn(-c3ccccc3)c2s1 | 20µM* | -1% | ? | / | /
CCC(=O)Nc1ccc(-c2csc(NNC(C)=O)n2)cc1 | ? | ? | -19% | -18% | 1
Cc1oc2cc([N+](=O)[O-])c(O)c([N+](=O)[O-])c2c1C(=O)c1ccc(Cl)cc1 | 1% | 18µM* | -24% | ? | 1
CC1CCN(S(=O)(=O)c2ccc(N/N=C(/C#N)C(N)=O)cc2)CC1 | -7% | ? | -30% | 2% | -1
Cc1ccc(NC2=C/C(=N/S(=O)(=O)c3cccs3)c3ccccc3C2=O)cc1C | 5% | -6% | -17% | 18% | -26
CCOc1ccc2nc(N3CCCC(C(=O)Nc4ccccc4CC)C3)sc2c1 (stereo not drawn) | 2% | ? | -24% | / | /
O=C1CCCC(O)=C1N=Nc1ccc(Cl)c(Cl)c1 | 7% | ? | -10% | 11% | 0
CC(=O)Nc1ccc(-c2cc(-c3ccc(NC(C)=O)cc3)nc(-c3ccccc3)n2)cc1 | 14µM* | 15% | -8% | 3% | -2
CC(=O)Nc1cccc(NC(=O)c2c(-c3ccccc3)c(-c3ccccc3)nn(C)c2=O)c1 | 0% | 6% | 1% | / | /
CC1=C(C(=O)O)N2C(=O)C(NC(=O)c3ccccc3Cl)C2SC1 (stereo not drawn) | / | / | / | 8.9µM* | 2
O=C1c2oc3ccccc3c(=O)c2C(c2ccc(O)cc2)N1Cc1ccc2c(c1)OCO2 (stereo not drawn) | -8% | 12% | 14% | / | /
CCOC(=O)c1nn(-c2ccc(F)cc2)c(=O)c(C#N)c1C | / | / | / | 4% | 1
C[C@@](N)(Cc1ccc(O)cc1)C(=O)O | -13% | ? | ? | -2% | 2
O=C(O)c1cccc(Nc2ccc3nonc3c2[N+](=O)[O-])c1 | / | / | / | 23% | 1
NNC(=O)c1[nH]c2ccc(Br)cc2c1-c1ccccc1 | 0% | -8% | ? | -11% | -1
Cc1ccc(C)c(S(=O)(=O)/N=C2\C=C(NS(=O)(=O)c3ccccc3)C(=O)c3ccccc32)c1 | / | / | / | -7% | -50*
CC1=NOC(=O)/C1=C\c1ccc(-c2ccccc2Br)o1 | -11% | ? | -30% | 56µM* | -3
Cc1cc(N2CCCC2)ccc1/C=N/n1cnnc1 | -5% | 7.1µM* | -29% | -6% | -3
CCc1ccc(CNC(=O)c2cnc3sc(N4CCCC4)nn3c2=O)cc1 | -6% | -3% | -6% | / | /
CCOc1ccc(NC(=O)Cn2c(=O)n(Cc3ccc(C(=O)NCc4ccc(C)cc4)cc3)c(=O)c3ccccc32)cc1 | ? | 0% | -23% | / | /
Cc1cccc(C(=O)n2c(=S)nc3cc(C)ccn32)c1 | ? | ? | -26% | 8.9µM* | 0
c1ccc2sc(Nc3nc4cc5c(cc4s3)OCO5)nc2c1 | 3% | 1% | 0% | ? | -1
COc1ccc(Cl)cc1NS(=O)(=O)c1ccc2c(c1)NC(=O)CC(=O)N2 | -5% | -4% | -8% | / | /
O=C(Nc1nc(=O)c2ccccc2s1)c1ccc(Cl)cc1 | ? | -6% | -5% | 25µM* | 2
Cc1ccc2nc(CSc3nnc(NC(=O)c4ccc(C(C)(C)C)cc4)s3)cc(=O)n2c1 | -11% | 1% | -4% | / | /
O=C(NC(=S)Nc1cccnc1Cl)c1ccc(F)cc1 | / | / | / | -24% | 1
O=c1oc2c(CN3CCOCC3)c(O)c(Cl)cc2c2c1CCCC2 | -13% | ? | -2% | 56µM* | -11
